We go through 14 compounds from PubChem BioAssay (NCI).

This is part of a sample that, as a whole, favours compounds with a hit. Of some 83,000 tested, about 20% had one in any assay.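 96-well plates, one dose, 48 hours. Percent growth reported; active if below 10.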 Values without a mark were called inactive. Activity calls are given as the source filed them.

Among the test systems are T-47D breast; BT-549 breast; MDA-MB-435 melanoma; SW-620 colon; MCF7 breast; HCT-116 colon; HCC-2998 colon; KM12 colon.
Common to all, as to experiment: NCI-60 one-dose screen, 48 h (100 = growth as untreated, 0 = no growth, -100 = all killed)
What all share (settings): 10 µM unless noted

Consider `COc1ccc(/C=C2/C(=O)Nc3cc(Cl)c(-c4csc(N)n4)cc32)cc1`, for which the growth was 23.5% in the assay on T-47D breast; 33.4% in the assay on BT-549 breast; -14.4% (active) in the assay with MDA-MB-435 melanoma; 31.2% with SW-620 colon; 25% in the assay on MCF7 breast; 36.2% in the assay on HCT-116 colon. Also, the growth was 77.3% in the assay on HCC-2998 colon and 25.7% with KM12 colon.

As for `O=C1CCC(c2c(O)cc(O)c3c(=O)c(O)c(-c4ccc(O)c(O)c4)oc23)N1` (configuration not stated), the growth was 83.6% in the assay with T-47D breast; 112% in the assay with BT-549 breast; 110% in the assay with MDA-MB-435 melanoma; 108% with SW-620 colon; 95.2% with MCF7 breast; 99.8% in the assay with HCT-116 colon. Besides, the growth with HCC-2998 colon is 89.4%; with KM12 colon, 101%.

As for `O=C(Nc1ccc(-n2ccc3c(NC(=O)c4ccccc4)nccc32)cc1)c1cccc(C(F)(F)F)c1`, the growth with T-47D breast was 58.3%; with BT-549 breast, 29%; with MDA-MB-435 melanoma it was 11%; in the assay with SW-620 colon, 19.2%; in the assay with MCF7 breast, 24.3%; in the assay on HCT-116 colon it was 12.8%. Further, the results for the growth in the assay on HCC-2998 colon and with KM12 colon were 44.2% and 20.4%, respectively.

`COc1ccc(/C(Cl)=N/N=C(\Cl)c2cc(OC)c(OC)c(OC)c2)cc1OC(C)=O`: the growth in the assay with T-47D breast was 66.2%; with BT-549 breast, 96.1%; in the assay on MDA-MB-435 melanoma, 99.9%; with SW-620 colon, 93.7%; with MCF7 breast, 93.9%; with HCT-116 colon it was 90.5%. Moreover, the figures for the growth in the assay with HCC-2998 colon and with KM12 colon were 102% and 98.2%, respectively.

On to `CC(Cc1cccc(C(F)(F)F)c1)NCCOC(=O)c1ccccc1` (configuration not stated), for which the growth in the assay on T-47D breast was 105%; in the assay on BT-549 breast it was 109%; with MDA-MB-435 melanoma it was 102%; in the assay with SW-620 colon it was 103%; with MCF7 breast it was 106%; with HCT-116 colon, 100%. In addition, the values for the growth with HCC-2998 colon and in the assay with KM12 colon were 109% and 114%, respectively.

For `CC1CCc2cc(F)cc3c(=O)c(C(=O)O)cn1c23` (configuration not stated), the growth in the assay on T-47D breast is 99.7%; with BT-549 breast it was 104%; in the assay on MDA-MB-435 melanoma it was 94.8%; in the assay with SW-620 colon, 106%; with MCF7 breast, 112%; with HCT-116 colon, 105%. The values for the growth with HCC-2998 colon and in the assay on KM12 colon were 105% and 102%, respectively.

As for `O=C(O)c1ccc(-c2nn(-c3ccc(C(=O)O)cc3)cc2/C=N/Nc2c(F)c(F)cc(F)c2F)cc1`, the growth with T-47D breast is 95%; with BT-549 breast, 120%; in the assay on MDA-MB-435 melanoma, 107%; with SW-620 colon, 110%; in the assay with MCF7 breast it was 95.7%; with HCT-116 colon, 100%. Besides, the growth with HCC-2998 colon and in the assay on KM12 colon was 100% in each case.

With `CCOc1ccccc1C(=O)N1CCN(c2cc(Cl)cc(Cl)c2)CC1`, the growth with T-47D breast is 49%; in the assay with BT-549 breast, -13.2% (active); in the assay with MDA-MB-435 melanoma, -12.8% (active); with SW-620 colon, 22.9%; in the assay with MCF7 breast, 15.2%; in the assay with HCT-116 colon, -6.57% (active). Further, the growth with HCC-2998 colon is 16.4%; with KM12 colon, 8.79% (active).

For the compound `C=C1C(=O)O[C@H]2[C@H]1CC/C(COC(=O)c1ccc(C#N)cc1)=C\CC[C@@]1(C)O[C@@H]21`, the growth in the assay on T-47D breast was -16.2% (active); with BT-549 breast it was 29.7%; in the assay with MDA-MB-435 melanoma it was 24%; in the assay with SW-620 colon it was -27.7% (active); with MCF7 breast it was 0.298% (active); in the assay on HCT-116 colon, -60.3% (active). Also, the growth in the assay with HCC-2998 colon is 91.1%; in the assay with KM12 colon it was 84.8%.

As to `COc1ccc(SC2c3ccc(O)cc3Oc3nc(N)c(C#N)c(N)c32)cc1` (configuration not stated), the growth in the assay with T-47D breast was 85.4%; in the assay on BT-549 breast, 30.7%; in the assay with MDA-MB-435 melanoma, 87%; with SW-620 colon it was 105%; in the assay on MCF7 breast it was 90.7%; in the assay on HCT-116 colon it was 94.9%. Also, the growth with HCC-2998 colon is 92.7%; with KM12 colon, 65.5%.

Take `CC(C)CNCC(=O)Nc1ccc(Cc2ccc(NC(=O)CNCC(C)C)cc2)cc1`: the growth in the assay on T-47D breast was 68%; in the assay with BT-549 breast, 51.7%; in the assay on MDA-MB-435 melanoma, 88.5%; with SW-620 colon it was 77.5%; in the assay on MCF7 breast, 43.8%; with HCT-116 colon, 36.4%. For the same compound, the growth in the assay with HCC-2998 colon is 36.6%; in the assay with KM12 colon, 67.7%.

With `CCC(C)Nc1ccc(N)cc1` (configuration not stated), the growth with T-47D breast is 16.2%; in the assay with BT-549 breast, 31.7%; with MDA-MB-435 melanoma it was 12.7%; in the assay with SW-620 colon it was 29.9%; with MCF7 breast, 3.94% (active); in the assay with HCT-116 colon, -34.8% (active). The results for the growth in the assay with HCC-2998 colon and in the assay with KM12 colon were 28.4% and 8.28% (active), respectively.

For the compound `CC(CN(C)C)CN1c2ccccc2CCc2ccccc21` (configuration not stated), the growth is 78.1% in the assay with T-47D breast; 90.7% in the assay with BT-549 breast; 72.4% in the assay with MDA-MB-435 melanoma; 93.3% in the assay on SW-620 colon; 96.3% with MCF7 breast; 53.2% with HCT-116 colon. Besides, the values for the growth with HCC-2998 colon and with KM12 colon were 54.6% and 106%, respectively.

On to `COc1ccc2c(c1)C(=O)/C(=C/c1ccc(OCC(=O)c3ccc(Cl)cc3)cc1)O2`, for which the growth in the assay on T-47D breast was 72.2%; in the assay with BT-549 breast, 80.5%; with MDA-MB-435 melanoma it was 92.8%; with SW-620 colon it was 14.2%; in the assay with MCF7 breast, 104%; in the assay on HCT-116 colon, 30.1%. Further, the growth was 21.2% in the assay with HCC-2998 colon and 104% with KM12 colon.
